Experiments:
Assay in all cases: DAPPL (digital affinity profiling via proximity ligation, sequencing); 10 mM Tris-HCl pH 7.5, 50 mM NaCl, 1 mM DTT, 4% glycerol, room temperature, 30 min; GST-TFs on glutathione beads, 16-mer random dsDNA library, 0.1% formaldehyde crosslink after washing; high values mean tight binding
Settings in all cases: protein: recombinant; tags: N-terminal GST; dsDNA, one strand shown
FLI1 = molecular target: T1, FLI1 (Homo sapiens, UniProt Q01543 1-452)
T1 sequence: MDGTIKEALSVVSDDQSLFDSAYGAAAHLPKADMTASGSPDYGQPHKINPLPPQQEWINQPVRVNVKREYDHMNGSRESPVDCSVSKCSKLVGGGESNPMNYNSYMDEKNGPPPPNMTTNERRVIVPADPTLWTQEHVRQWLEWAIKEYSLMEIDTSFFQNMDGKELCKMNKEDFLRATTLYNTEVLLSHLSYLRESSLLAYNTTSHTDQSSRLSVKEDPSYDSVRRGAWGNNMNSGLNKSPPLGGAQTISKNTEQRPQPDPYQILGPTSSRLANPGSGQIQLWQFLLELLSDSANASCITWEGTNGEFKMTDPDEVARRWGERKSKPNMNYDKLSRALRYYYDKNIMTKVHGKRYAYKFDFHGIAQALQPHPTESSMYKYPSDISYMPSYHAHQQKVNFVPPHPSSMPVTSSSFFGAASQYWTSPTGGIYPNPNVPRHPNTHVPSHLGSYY
How it was run: (§1)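 After expression in yeast as GST fusions, human transcription factors were bound to glutathione beads, DNA-barcoded and mixed with a tag-only sample. The pools were incubated with 200 nmole of a 16-mer random double-stranded DNA library in Tris/NaCl/DTT/glycerol buffer (30 min, room temperature), washed and crosslinked with 0.1% formaldehyde. Proximity ligation with BsaI/T4 ligase ran for 1 h at 37 °C, before PCR amplification and sequencing on an Illumina NextSeq500. Binding signal is a hexamer's read frequency for a factor divided by its frequency for the tag-only sample.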

ELK1 = molecular target: T2, ELK1 (Homo sapiens, UniProt P19419 1-428)
T2 sequence: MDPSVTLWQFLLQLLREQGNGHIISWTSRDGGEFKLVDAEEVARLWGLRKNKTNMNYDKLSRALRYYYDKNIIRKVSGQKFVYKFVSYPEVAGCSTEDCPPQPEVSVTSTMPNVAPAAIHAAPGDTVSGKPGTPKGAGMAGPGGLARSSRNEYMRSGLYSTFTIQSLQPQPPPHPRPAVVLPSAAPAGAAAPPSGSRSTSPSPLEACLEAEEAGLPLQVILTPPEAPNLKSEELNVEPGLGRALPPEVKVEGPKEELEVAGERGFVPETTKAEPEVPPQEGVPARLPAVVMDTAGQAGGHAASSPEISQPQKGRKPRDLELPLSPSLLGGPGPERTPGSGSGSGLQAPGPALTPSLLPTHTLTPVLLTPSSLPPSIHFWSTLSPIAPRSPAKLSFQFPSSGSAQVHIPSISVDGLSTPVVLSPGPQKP
How it was run: as §1

GABPA = molecular target: T3, GABPA (Homo sapiens, UniProt Q06546 1-454)
T3 sequence: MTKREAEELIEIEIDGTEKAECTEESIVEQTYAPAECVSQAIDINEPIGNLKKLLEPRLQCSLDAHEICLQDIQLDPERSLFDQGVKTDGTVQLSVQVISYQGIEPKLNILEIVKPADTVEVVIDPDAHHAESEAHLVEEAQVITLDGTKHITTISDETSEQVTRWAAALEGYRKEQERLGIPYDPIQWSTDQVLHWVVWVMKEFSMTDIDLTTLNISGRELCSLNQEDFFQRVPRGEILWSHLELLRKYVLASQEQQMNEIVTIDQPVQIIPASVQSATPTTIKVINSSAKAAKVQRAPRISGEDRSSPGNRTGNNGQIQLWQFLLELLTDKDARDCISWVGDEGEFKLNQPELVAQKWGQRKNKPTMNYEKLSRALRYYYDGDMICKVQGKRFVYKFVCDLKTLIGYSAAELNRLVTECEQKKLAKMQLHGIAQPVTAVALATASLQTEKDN
How it was run: as §1

ERG = molecular target: T4, ERG (Homo sapiens, UniProt P11308 1-479)
T4 sequence: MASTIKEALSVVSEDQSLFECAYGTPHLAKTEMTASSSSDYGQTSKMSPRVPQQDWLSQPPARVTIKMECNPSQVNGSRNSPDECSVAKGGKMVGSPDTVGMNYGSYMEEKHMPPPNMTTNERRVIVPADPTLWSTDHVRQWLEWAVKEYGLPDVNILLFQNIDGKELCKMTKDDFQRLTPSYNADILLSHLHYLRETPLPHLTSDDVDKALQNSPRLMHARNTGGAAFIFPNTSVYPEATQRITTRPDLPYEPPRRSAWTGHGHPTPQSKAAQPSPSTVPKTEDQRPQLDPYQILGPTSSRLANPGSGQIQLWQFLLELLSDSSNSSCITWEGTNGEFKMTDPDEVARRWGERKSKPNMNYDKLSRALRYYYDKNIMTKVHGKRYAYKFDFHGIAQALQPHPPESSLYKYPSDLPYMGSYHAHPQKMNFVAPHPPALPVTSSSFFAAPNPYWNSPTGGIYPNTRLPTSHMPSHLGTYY
How it was run: as §1

ELF1 = ELF1 (Homo sapiens, UniProt P32519 1-619)
How it was run: as §1

EHF = molecular target: T5, EHF (Homo sapiens, UniProt Q9NZC4 1-300)
T5 sequence: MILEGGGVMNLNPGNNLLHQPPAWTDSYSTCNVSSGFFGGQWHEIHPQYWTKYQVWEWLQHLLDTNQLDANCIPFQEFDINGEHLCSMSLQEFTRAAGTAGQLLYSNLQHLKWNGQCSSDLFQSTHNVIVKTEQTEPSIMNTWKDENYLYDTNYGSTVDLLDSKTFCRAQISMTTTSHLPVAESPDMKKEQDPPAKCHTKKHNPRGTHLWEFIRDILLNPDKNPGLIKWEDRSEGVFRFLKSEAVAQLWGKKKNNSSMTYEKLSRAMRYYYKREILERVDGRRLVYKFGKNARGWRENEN
How it was run: as §1

SPI1 = SPI1 (Homo sapiens, UniProt P17947 1-270)
How it was run: as §1

SPIB = SPIB (Homo sapiens, UniProt Q01892 1-262)
How it was run: as §1

ELK3 = molecular target: T6, ELK3 (Homo sapiens, UniProt P41970 1-407)
T6 sequence: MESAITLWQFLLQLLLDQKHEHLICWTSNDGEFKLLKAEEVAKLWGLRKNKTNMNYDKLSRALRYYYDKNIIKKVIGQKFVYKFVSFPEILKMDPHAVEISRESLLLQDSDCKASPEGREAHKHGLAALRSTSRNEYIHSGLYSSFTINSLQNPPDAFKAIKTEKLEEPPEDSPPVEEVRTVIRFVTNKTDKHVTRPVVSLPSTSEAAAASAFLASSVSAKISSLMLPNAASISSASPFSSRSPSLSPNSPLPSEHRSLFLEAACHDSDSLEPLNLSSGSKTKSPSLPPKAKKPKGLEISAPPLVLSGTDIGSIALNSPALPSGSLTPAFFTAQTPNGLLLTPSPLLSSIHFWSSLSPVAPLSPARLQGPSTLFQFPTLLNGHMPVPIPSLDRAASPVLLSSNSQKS
How it was run: as §1

FEV = molecular target: T7, FEV (Homo sapiens, UniProt Q99581 1-238)
T7 sequence: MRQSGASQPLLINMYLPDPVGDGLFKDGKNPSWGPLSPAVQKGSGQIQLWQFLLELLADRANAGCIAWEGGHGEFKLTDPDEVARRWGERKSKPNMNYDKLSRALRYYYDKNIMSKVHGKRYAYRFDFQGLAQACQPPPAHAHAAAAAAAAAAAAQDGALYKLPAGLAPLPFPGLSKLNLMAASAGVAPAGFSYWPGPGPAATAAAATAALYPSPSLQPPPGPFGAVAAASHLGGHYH
How it was run: as §1

ETV5 = ETV5 (Homo sapiens, UniProt P41161 1-510)
How it was run: as §1

SPIC = molecular target: T8, SPIC (Homo sapiens, UniProt Q8N5J4 1-248)
T8 sequence: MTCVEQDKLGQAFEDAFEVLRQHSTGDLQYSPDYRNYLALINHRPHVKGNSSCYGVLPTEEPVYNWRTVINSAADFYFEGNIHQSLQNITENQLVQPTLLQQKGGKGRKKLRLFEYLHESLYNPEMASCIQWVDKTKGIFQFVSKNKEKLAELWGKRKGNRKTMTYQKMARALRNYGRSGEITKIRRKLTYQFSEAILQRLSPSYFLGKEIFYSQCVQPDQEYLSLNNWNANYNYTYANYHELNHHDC
How it was run: as §1

ELF4 = ELF4 (Homo sapiens, UniProt Q99607 1-663)
How it was run: as §1

ELK4 = molecular target: T9, ELK4 (Homo sapiens, UniProt P28324-2 1-405)
T9 sequence: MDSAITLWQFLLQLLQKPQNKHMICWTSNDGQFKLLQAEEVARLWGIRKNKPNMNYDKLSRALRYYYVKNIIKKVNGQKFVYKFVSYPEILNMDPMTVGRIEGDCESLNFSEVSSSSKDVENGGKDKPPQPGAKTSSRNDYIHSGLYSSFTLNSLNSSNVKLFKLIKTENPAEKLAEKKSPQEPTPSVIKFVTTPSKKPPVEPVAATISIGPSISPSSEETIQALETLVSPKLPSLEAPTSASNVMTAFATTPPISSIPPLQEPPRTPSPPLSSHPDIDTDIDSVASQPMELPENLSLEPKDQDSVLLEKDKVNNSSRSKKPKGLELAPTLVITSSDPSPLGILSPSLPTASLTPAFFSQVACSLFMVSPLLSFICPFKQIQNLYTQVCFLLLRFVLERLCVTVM
How it was run: as §1

ETV2 = molecular target: T10, ETV2 (Homo sapiens, UniProt O00321 1-342)
T10 sequence: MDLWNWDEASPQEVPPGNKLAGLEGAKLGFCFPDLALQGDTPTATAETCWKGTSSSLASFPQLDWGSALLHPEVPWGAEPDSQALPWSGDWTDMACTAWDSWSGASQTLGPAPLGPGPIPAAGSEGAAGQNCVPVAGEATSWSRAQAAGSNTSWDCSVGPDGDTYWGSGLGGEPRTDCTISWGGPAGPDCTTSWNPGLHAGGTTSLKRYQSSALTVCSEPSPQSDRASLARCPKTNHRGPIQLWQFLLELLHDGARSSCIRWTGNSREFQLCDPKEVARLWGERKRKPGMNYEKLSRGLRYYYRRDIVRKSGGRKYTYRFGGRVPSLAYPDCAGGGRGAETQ
How it was run: as §1

ELF3 = molecular target: T11, ELF3 (Homo sapiens, UniProt P78545 1-371)
T11 sequence: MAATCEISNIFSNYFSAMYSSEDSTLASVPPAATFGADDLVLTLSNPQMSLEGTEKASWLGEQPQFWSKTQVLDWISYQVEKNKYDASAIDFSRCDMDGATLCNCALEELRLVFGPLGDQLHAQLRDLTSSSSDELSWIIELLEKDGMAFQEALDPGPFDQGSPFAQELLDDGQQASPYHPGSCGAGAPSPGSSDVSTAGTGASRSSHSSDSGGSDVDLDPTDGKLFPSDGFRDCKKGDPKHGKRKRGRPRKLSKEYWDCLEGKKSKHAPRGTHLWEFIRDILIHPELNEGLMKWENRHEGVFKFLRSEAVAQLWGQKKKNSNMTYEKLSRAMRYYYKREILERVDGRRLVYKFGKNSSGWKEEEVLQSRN
How it was run: as §1

ETV1 = ETV1 (Homo sapiens, UniProt P50549 1-477)
How it was run: as §1

Chain of SPIB (Q01892 whole entry): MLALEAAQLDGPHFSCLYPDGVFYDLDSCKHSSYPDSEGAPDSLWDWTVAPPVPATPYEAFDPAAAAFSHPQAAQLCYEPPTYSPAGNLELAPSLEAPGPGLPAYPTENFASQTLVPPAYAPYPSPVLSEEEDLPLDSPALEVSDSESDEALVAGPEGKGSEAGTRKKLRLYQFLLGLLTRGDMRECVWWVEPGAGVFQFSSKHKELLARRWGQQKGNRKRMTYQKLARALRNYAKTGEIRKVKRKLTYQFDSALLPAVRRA
Chain of ETV1 (P50549 whole entry): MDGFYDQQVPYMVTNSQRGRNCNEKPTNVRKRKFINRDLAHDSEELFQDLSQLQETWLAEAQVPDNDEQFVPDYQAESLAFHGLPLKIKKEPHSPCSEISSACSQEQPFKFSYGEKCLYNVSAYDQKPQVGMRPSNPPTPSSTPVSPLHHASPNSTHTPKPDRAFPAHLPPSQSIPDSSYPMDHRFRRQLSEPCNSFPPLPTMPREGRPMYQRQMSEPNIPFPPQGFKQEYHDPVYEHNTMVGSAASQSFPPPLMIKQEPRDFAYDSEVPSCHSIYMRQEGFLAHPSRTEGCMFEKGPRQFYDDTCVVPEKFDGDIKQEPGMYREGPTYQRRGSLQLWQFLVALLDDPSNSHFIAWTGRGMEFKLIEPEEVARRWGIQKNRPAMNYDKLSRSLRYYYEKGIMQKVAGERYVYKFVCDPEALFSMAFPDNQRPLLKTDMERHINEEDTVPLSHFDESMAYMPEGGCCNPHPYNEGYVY
Chain of ELF4 (Q99607 whole entry): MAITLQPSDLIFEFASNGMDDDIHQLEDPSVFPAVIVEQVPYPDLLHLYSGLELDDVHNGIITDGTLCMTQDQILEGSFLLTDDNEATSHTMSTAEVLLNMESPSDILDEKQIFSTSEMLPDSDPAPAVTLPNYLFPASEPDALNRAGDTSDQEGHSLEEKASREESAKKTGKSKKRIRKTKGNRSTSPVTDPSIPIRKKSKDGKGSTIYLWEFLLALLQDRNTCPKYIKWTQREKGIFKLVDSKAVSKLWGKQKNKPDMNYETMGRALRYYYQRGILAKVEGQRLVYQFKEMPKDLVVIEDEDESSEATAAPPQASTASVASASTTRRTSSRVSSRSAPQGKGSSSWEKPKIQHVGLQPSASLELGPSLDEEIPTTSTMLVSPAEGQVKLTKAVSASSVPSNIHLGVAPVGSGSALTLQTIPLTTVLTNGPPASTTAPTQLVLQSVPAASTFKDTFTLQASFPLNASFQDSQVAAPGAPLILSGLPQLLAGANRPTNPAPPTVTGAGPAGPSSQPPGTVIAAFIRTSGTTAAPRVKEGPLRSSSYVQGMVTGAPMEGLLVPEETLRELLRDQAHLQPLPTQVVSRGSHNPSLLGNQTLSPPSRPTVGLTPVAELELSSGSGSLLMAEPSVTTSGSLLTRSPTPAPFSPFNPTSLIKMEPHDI
Chain of ELF1 (P32519 whole entry): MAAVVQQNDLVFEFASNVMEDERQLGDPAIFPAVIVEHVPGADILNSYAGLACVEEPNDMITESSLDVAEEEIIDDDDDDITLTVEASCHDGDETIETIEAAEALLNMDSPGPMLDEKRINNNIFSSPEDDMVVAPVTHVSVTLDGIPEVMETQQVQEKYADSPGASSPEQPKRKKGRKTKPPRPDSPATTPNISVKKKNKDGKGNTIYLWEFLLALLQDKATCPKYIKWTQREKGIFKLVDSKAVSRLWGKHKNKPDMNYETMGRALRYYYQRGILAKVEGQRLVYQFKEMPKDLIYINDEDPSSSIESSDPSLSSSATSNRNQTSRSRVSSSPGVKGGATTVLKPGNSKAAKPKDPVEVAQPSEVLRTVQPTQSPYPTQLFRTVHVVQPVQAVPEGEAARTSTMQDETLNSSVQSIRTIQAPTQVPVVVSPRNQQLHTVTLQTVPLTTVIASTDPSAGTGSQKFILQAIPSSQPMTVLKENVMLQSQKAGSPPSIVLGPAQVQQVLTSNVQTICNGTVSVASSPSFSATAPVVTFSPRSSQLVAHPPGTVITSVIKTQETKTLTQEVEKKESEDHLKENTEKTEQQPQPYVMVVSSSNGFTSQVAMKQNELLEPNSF
Chain of ETV5 (P41161 whole entry): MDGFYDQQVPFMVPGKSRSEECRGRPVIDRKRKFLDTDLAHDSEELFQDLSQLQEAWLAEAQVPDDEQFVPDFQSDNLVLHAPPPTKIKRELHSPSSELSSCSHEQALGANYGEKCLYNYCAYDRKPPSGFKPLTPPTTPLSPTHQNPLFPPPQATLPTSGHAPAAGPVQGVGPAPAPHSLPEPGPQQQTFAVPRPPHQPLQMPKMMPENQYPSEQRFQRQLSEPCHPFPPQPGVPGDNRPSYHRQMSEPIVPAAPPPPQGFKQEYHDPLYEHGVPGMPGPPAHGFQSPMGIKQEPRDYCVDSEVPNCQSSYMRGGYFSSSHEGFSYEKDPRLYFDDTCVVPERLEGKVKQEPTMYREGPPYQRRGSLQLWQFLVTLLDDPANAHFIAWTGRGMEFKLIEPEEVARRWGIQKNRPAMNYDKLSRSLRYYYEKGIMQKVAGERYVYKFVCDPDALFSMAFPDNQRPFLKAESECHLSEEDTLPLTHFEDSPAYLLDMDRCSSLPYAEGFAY

CCCCAC was tested, and the binding signal (FLI1) was 1.19 fold enrichment (6-mer frequency, TF over GST control), the binding signal (ELK1) was 1.24 fold enrichment (6-mer frequency, TF over GST control) and the binding signal (GABPA) was 1.19 fold enrichment (6-mer frequency, TF over GST control). The binding signal (ERG) was 1.2 fold enrichment (6-mer frequency, TF over GST control), the binding signal (ELF1) was 1.24 fold enrichment (6-mer frequency, TF over GST control) and the binding signal (EHF) was 1.34 fold enrichment (6-mer frequency, TF over GST control). For the same sequence, the binding signal (SPI1) was 1.22 fold enrichment (6-mer frequency, TF over GST control), the binding signal (SPIB) was 1.25 fold enrichment (6-mer frequency, TF over GST control) and the binding signal (ELK3) was 1.34 fold enrichment (6-mer frequency, TF over GST control). For the same sequence, the binding signal (FEV) was 1.29 fold enrichment (6-mer frequency, TF over GST control), the binding signal (ETV5) was 1.18 fold enrichment (6-mer frequency, TF over GST control) and the binding signal (SPIC) was 1.33 fold enrichment (6-mer frequency, TF over GST control). The binding signal (ELF4) was 1.28 fold enrichment (6-mer frequency, TF over GST control), the binding signal (ELK4) was 1.36 fold enrichment (6-mer frequency, TF over GST control) and the binding signal (ETV2) was 1.2 fold enrichment (6-mer frequency, TF over GST control). The binding signal (ELF3) was 1.25 fold enrichment (6-mer frequency, TF over GST control) and the binding signal (ETV1) was 1.11 fold enrichment (6-mer frequency, TF over GST control).

Reference: paper PMC7862700, “An all-to-all approach to the identification of sequence-specific readers for epigenetic DNA modifications on cytosine”
